# Reference: ChEMBL document CHEMBL3988442, “University of Dundee, Small-Polar-MMV Screening Library” (2021)
# The whole screen tested about 48,000 compounds, of which about 13,000 (27%) showed an effect of 50% or more. The list shows a part of the results.
# Test system: Wolbachia pipientis
# Experiment: Anti-Wolbachia Cell-Based Screen
# Type: functional
# Design: scale not given: in the data most compounds retested in dose-response had high values
# Conditions: 5 µM
row,SMILES,Percent Effect
1,COCC(C)N1CCc2onc(-c3ccc(F)c(F)c3)c2C1 (stereo unspecified),-3.283%
2,CCSc1nsc(NC(=O)COc2ccc3c(c2)OCO3)n1,106.2%
3,CC1(C)CNC(=O)c2nc(C3CCN(C(=O)C4CC4)CC3)[nH]c2C1,-1.461%
4,Cc1cc(Nc2nc(C)cs2)nc(C2CCCCN2CCO)n1 (stereo unspecified),-3.809%
5,NC(=O)CSc1ccccc1NCc1nc(C2CC2)no1,-3.279%
6,COc1ncccc1CN1CCc2[nH]nc(C(=O)N3CCCC3C)c2C1.O=C(O)C(F)(F)F.O=C(O)C(F)(F)F (stereo unspecified),4.676%
7,CCC(=O)N1CCN(S(=O)(=O)c2cccc(F)c2)[C@H]2CS(=O)(=O)C[C@H]21,7.69%
8,CCN(C)CC(C)Cn1cnc(-c2ccccc2)c1-c1cncn1CC (stereo unspecified),1.36%
9,Cc1cc(C(=O)N2CCc3c(ncnc3N3CCOCC3)C2)[nH]n1,-12.68%
10,CC(C(=O)NC1CCCCC1)N1CCc2[nH]nc(C(F)(F)F)c2C1 (stereo unspecified),-5.733%
11,Cc1ccc2cc(CN(C)Cc3ncc[nH]3)c(=O)[nH]c2c1,-0.6566%
12,CCCc1n[nH]c(C2CN(C(=O)c3cccc4[nH]ncc34)CCO2)n1 (stereo unspecified),117.3%
13,Cc1ccccc1C(=O)N1CC(C(=O)NCC2CC2)C2(CCOCC2)C1 (stereo unspecified),-6.965%
14,COc1ccc2cc(CN(C)C(C)c3nc(C(C)(C)C)no3)ccc2c1 (stereo unspecified),-2.359%
15,Cc1cccc(CN(Cn2nc(C)c3c(C)onc3c2=O)C2CC2)c1,-8.073%
16,O=C(c1cccc(O)n1)N1CCC(O)(CN2CCC(F)(F)CC2)C1 (stereo unspecified),119.2%
17,COc1cc(C(=O)NC2COc3ccccc3C2)ccc1OCC(N)=O (stereo unspecified),16.72%
18,Cn1cc(C(=O)N2CCCC(Cc3cnccn3)C2)cn1 (stereo unspecified),110.5%
19,CN(C)C(=O)c1ccccc1NC(=O)N[C@@H]1c2ccccc2C[C@@H]1O,-11.76%
20,COCCN1CCC(NCc2c(C(C)C)nn(C)c2N(C)C)CC1,-4.673%
21,O=C(O)C1CCN(c2ccc(Sc3ccc(Br)cc3)nn2)CC1,-8.294%
22,CC(C#N)CNS(=O)(=O)c1ccc(Br)c(F)c1 (stereo unspecified),3.318%

row,SMILES,Percent Effect
1,N#Cc1cc(F)c(NCCCOCC2CCOC2)c(F)c1 (stereo unspecified),-9.574%
2,CCCN1CCC2(C1)c1ccccc1S(=O)(=O)N2Cc1ccccc1.O=C(O)C(F)(F)F (stereo unspecified),16.14%
3,COc1ccc2c(c1)CC(C1CCOCC1)N(C(=O)c1ccnn1C)C2 (stereo unspecified),146.4%
4,COc1cccc(CCC(=O)N2CCC[C@@H](N)[C@@H]2c2ccccc2F)c1.Cl,156.6%
5,Fc1ccc(-c2c[nH]c([C@@H]3COCCN3)n2)cc1,-3.188%
6,O=C(Nc1ccc(-c2nc3c([nH]2)CCNC3)cc1)N1CCCC1,-0.2771%
7,COCCN(C)CCN1CC2(CCN(C3CCOC3)CC2)OC1=O (stereo unspecified),-5.724%
8,Cc1nnc(NC(=O)CN(C)C2CCCN(c3cccnn3)C2)s1 (stereo unspecified),131.3%
9,COc1ccc2[nH]c(=O)c(CN(C)CCN3CCCC3)cc2c1,-6.943%
10,CCC(=O)NCc1ccccc1Cn1ccnc1,2.122%
11,O=C(NCCn1ccc(-c2ccccn2)n1)c1ccncc1,-7.154%
12,CCc1ccc(CNc2ccccc2CN2CCC(O)CC2)o1,-8.641%
13,CCn1cc(S(=O)(=O)NC2CCCN(CC3CCCCC3)C2)cn1 (stereo unspecified),19.95%
14,CCn1ncc(C(=O)N2CCN(CC3CCCO3)CC2)c1C (stereo unspecified),-12.64%
15,COCCN(C)CCN1CC2(CCN(C3CCCCC3)CC2)OC1=O,5.41%
16,CN(Cc1nccn1CC(F)(F)F)C(=O)c1ccc2c(c1)OCO2,110.7%
17,COCCOc1ccc(NC(=O)N2CCCC2c2ccncc2)cn1 (stereo unspecified),-3.019%
18,O=C(O)c1cnc(-c2cccc3c2CCNC3)c(Cl)c1,123.8%
19,CC(C)NC(=O)N1CCN2C(=O)OC[C@H]2C1,-2.318%
20,O=C(Cc1ccsc1)N1CCCCC1c1ccn2ccnc2n1 (stereo unspecified),73.59%
21,O=C(NS(=O)(=O)Cc1ccc(F)cc1)C1CCc2ccccc21 (stereo unspecified),9.1%
22,Cc1ccc(CN2Cc3nnn(C)c3C(COCC3CC3)C2)o1.O=C(O)C(F)(F)F (stereo unspecified),1.722%

row,SMILES,Percent Effect
1,CC(C)OCC(=O)N1CCCN(Cc2ccc(C#N)cc2)CC1,-9.345%
2,Cc1occc1C(=O)NCC(=O)NCCOc1cccc(Cl)c1,23.6%
3,CN(c1ccc(F)cc1)S(=O)(=O)c1cc2c(c(C(=O)O)c1)OCCO2,-14.55%
4,CCN1CCCC1CNCc1cc2ccccc2[nH]c1=O (stereo unspecified),105.7%
5,Cc1ccccc1C(NC(=O)Cn1cc(C2CC2)nn1)C1CC1 (stereo unspecified),6.908%
6,Cc1cc(C(=O)N2C[C@H](C(C)C)[C@@H](N(C)C)C2)cs1,81.51%
7,Cc1nn(C)c(Cl)c1CNCc1cccnc1N1CCCCC1.Cl,128.1%
8,CC(c1ccccn1)N(C)C(=O)CN1CCN(c2ccccn2)CC1 (stereo unspecified),-2.14%
9,CN(C)c1ncc(CNC(=O)Nc2ccc(C(F)(F)F)cc2)n1C,20.28%
10,COc1c(C)cnc(CNC(=O)c2cc(C)nc3c2c(C)nn3C)c1C,-8.384%
11,COc1ccc(-c2noc(CN3CC(n4cc(C)cn4)C3)n2)cc1,101.6%
12,Cc1c(C(=O)N2CCC3(CCC(=O)N(CCN(C)C)C3)CC2)ccn1C,2.177%
13,CC(NC(=O)Nc1ccccc1CN1CCOCC1)c1nnc(N)s1 (stereo unspecified),1.041%
14,O=C(c1ccc[nH]1)N1CCc2nnc(Cn3cccn3)n2CC1,121.3%
15,OC1(Cn2ccc3ccncc32)CCN(Cc2ccccn2)CC1,-11.69%
16,Cc1cc(-c2nn(C)c(Cl)c2CN2CC[C@H](CO)[C@@H](O)C2)no1,35.82%
17,Cc1ccc(CN2Cc3ccccc3O[C@]3(CC[C@H](CO)CC3)C2)s1.Cl,116.6%
18,CC(C)=CCCC(C)CN1CCC(n2cc(CO)nn2)CC1 (stereo unspecified),-18.32%
19,CC(C)(C)c1ncc2c(n1)CN(C(=O)c1ccc(-n3cnnn3)cc1)C2,-15.52%
20,Cc1ccc(C(=O)N2CCCC(C(=O)N3CCCCC3)C2)c(O)c1 (stereo unspecified),-5.568%
21,COc1cc(F)ccc1NC(=O)NC(C)C(=O)NC(C)(C)C (stereo unspecified),-5.015%
22,Cc1ccc(NC(=O)CN[C@H](C(N)=O)C(C)C)cc1F,-36.68%
